Measured values published in PubChem BioAssay AID624261 (National Center for Advancing Translational Sciences (NCATS), 2012).
The list shows a part of the results. Active and inactive are the calls of the source. Calls come from the whole dose curve.

Target: Glutaminase kidney isoform, mitochondrial (Homo sapiens) (UniProt O94925)
Assay: qHTS for Inhibitors of Glutaminase (GLS): Hit Confirmation
Conditions: biochemical glutaminase enzyme inhibition assay
Text: Glutaminase (GLS) catalyzes the hydrolysis of glutamine into glutamate and ammonia. It plays a critical role in glutaminolysis, which is an important energy source for proliferating cells. It was shown that c-Myc, an oncogenic transcription factor known to regulate microRNAs and to stimulate cell proliferation, increases glutamine metabolism by stimulating the expression of GLS via direct suppression of miR23a and miR23b.
GLS is also thought to play a pathogenic role on HAD using a human HIV-1 infected macrophage system. […] GLS inhibition limits glutamate release and provides neuroprotection against HIV-1 infected macrophages.
The overall goal of this project is to identify small molecule inhibitors of GLS through quantitative high throughput screening (qHTS) of the MLSMR. A validated potent and selective inhibitor can be used as a tool molecule to further study the pharmacology of its target as well as explore its potential therapeutic application in cancer and inflammatory neurological disorders, such as HIV1-associated dementia (HAD) and multiple sclerosis. This is the hit confirmation in the primary assay data. […]
Three 3 uL of hKGA is dispensed into black well 1536-well plates in 45 mM KH2PO4 (pH 8.2), 0.02% Tween-20. […] Plate is centrifuged for 25 sec before an initial fluorescence read is obtained on the ViewLux, after 30 min of RT incubation, the final read is taken on the ViewLux.

Chain of Glutaminase kidney isoform, mitochondrial (Homo sapiens) (O94925 whole entry, looked up, canonical isoform): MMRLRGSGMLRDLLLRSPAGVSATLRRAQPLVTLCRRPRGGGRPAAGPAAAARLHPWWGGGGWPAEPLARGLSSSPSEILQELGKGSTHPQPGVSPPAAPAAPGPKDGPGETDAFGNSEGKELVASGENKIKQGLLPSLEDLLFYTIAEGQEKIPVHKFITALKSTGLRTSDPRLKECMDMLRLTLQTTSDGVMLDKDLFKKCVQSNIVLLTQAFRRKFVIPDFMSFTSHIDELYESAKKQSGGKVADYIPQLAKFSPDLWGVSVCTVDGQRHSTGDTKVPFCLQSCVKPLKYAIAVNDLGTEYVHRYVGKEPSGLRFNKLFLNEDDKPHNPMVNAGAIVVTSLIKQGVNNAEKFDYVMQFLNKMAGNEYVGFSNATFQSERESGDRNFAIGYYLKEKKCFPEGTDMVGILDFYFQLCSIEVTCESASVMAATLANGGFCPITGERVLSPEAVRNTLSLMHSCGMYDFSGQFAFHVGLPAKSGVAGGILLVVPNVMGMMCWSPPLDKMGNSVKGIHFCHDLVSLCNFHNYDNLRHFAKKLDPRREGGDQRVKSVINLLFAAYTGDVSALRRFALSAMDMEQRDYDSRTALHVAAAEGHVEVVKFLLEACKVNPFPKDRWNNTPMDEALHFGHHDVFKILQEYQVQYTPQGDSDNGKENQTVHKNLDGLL

Compound | Potency
COc1cc(OC)c(S(=O)(=O)Nc2ccccc2C(=O)O)cc1S(=O)(=O)Nc1ccccc1C(=O)O | 5.8 µM (active)
